Source: PubChem BioAssay (Tox21)
Values joined by “and” are separate entries in the source; they are usually repeats but may differ in a detail not shown here. Equal entries are not always repeated. Inconclusive results are not listed. Some structures have more than one record in an assay (separate samples or runs), and their calls can disagree. Active and inactive are the calls of the source. Unless noted, calls follow the shape of the dose curve; as a rule, active = well fitted curve in the direction sought with a large enough effect in the repeat runs; inconclusive = weak or mixed curves; inactive = no such curve, though single readings can be large; an effect the other way counts as inactive or inconclusive.

Legend:
[1] = qHTS RealTime-Glo MT Cell Viability Assay in HEK293 cells - 0 hour (AID 1224880); also: top concentration of the series differs between compounds; nearly all actives have a fitted effect of over 45% in size
Outline: (§1)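 Nonlytic bioluminescent viability monitoring. HEK293 at 600 cells/well with reagent; 5 h settle; compound transfer by pintool; plates held at 37 C and read at set time points.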

[2] = A CellTox Green Cytotoxicity Assay to monitor cytotoxicity in HEK293 cells - 32 hour (AID 1224881); also: nearly all actives have a fitted effect of over 40% in size
Outline: (§2)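 Cytotoxicity was tracked continuously in HEK293 cells by a DNA-binding dye excluded from viable cells. Compounds were transferred in DMSO 5 h after seeding; fluorescence was recorded at intervals up to 40 h.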

[3] = A CellTox Green Cytotoxicity Assay to monitor cytotoxicity in HepG2 cells - 0 hour (AID 1224882); also: nearly all actives have a fitted effect of over 35% in size
Outline: (§3)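 Real-time, homogeneous cytotoxicity readout: dead-cell DNA staining by CellTox Green in HepG2 monolayers, fluorescence measured at timed intervals up to 40 h of continuous compound exposure.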

[4] = A CellTox Green Cytotoxicity Assay to monitor cytotoxicity in HepG2 cells - 32 hour (AID 1224883); also: nearly all actives have a fitted effect of over 50% in size; also: potency is read from the fitted curve at half-maximal effect
Outline: as §3

[5] = A CellTox Green Cytotoxicity Assay to monitor cytotoxicity in HEK293 cells - 8 hour (AID 1224884); also: nearly all actives have a fitted effect of over 35% in size
Outline: as §2

[6] = qHTS RealTime-Glo MT Cell Viability Assay in HepG2 cells - 16 hour (AID 1224885); also: nearly all actives have a fitted effect of over 50% in size
Outline: (§4)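 Cells + NanoLuc/prosubstrate dispensed (600 cells/well) → 5 h at 37 C/5% CO2 → compounds in DMSO transferred → 40 h incubation at 37 C, luminescence read at 0, 8, 16, 24, 32, 40 h.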

[7] = qHTS RealTime-Glo MT Cell Viability Assay in HEK293 cells - 24 hour (AID 1224886); also: top concentration of the series differs between compounds; nearly all actives have a fitted effect of over 50% in size
Outline: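 Tox21 10K qHTS, HEK293, 600 cells/well, RealTime-Glo reagent co-dispensed with cells; 5 h preincubation, compound by pintool, 37 C, luminescence at 0–40 h.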

[8] = qHTS RealTime-Glo MT Cell Viability Assay in HEK293 cells - 8 hour (AID 1224887); also: top concentration of the series differs between compounds; nearly all actives have a fitted effect of over 50% in size
Outline: as §1

[9] = A CellTox Green Cytotoxicity Assay to monitor cytotoxicity in HEK293 cells - 16 hour (AID 1224888); also: nearly all actives have a fitted effect of over 35% in size
Outline: as §2

[10] = qHTS RealTime-Glo MT Cell Viability Assay in HepG2 cells - 0 hour (AID 1224889); also: nearly all actives have a fitted effect of over 50% in size
Outline: as §4

[11] = A CellTox Green Cytotoxicity Assay to monitor cytotoxicity in HepG2 cells - 8 hour (AID 1224890); also: nearly all actives have a fitted effect of over 45% in size
Outline: as §3

[12] = qHTS assay to identify small molecule antagonists of the estrogen receptor alpha (ER-alpha) signaling pathway using the BG1 cell line in the presence of 0.1 nM 17-beta-estradiol - cell viability counter screen (AID 1259241); also: nearly all actives have a fitted effect of over 40% in size
Outline: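 Viability in VM7Luc4E2 cells after 22 hr compound exposure under 0.1 nM 17beta-estradiol stimulation, by CellTiter-Fluor.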

[13] = qHTS assay to identify small molecule antagonists of the androgen receptor (AR) signaling pathway using the MDA cell line in the presence of 0.5 nM R1881 - cell viability counter screen (AID 1259242); also: nearly all actives have a fitted effect of over 45% in size
Outline: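 Cytotoxicity toward MDA-kb2 cells is measured by CellTiter-Fluor live-cell protease fluorescence after 16 hr compound exposure at 37C in the presence of 0.5 nM R1881 stimulator.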

[14] = target: Estrogen receptor (Homo sapiens) (UniProt P03372); assay: qHTS assay to identify small molecule antagonists of the estrogen receptor alpha (ER-alpha) signaling pathway using the BG1 cell line in the presence of 0.1 nM 17-beta-estradiol (AID 1259244); also: nearly all actives have a fitted effect of over 50% in size
Outline: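 After 5 days in hormone-depleted medium (charcoal-stripped serum, no phenol red), VM7Luc4E2 cells were seeded, incubated 24 h, then co-treated with compound and 0.1 nM (final) estradiol for 22 h before luminescence detection.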

[15] = qHTS assay to identify small molecule HDAC inhibitors (AID 1259364); also: top concentration of the series differs between compounds; nearly all actives have a fitted effect of over 45% in size
Outline: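 Homogeneous cell-based luminescent assay of endogenous class I/II HDAC activity; HCT-116 cells, 2 h compound exposure, 30 min HDAC-Glo development at RT.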

[16] = qHTS assay to identify small molecule HDAC inhibitors - cell viability counter screen (AID 1259365)
Outline: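 Cytotoxicity was gauged in wild-type HCT-116 cells after a brief 2hr treatment with DMSO-dissolved compounds at 37C and 5% CO2, using CellTiter-Glo luminescence developed for 30min at room temperature.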

[17] = qHTS assay to identify small molecule agonists of the sonic hedgehog signaling (Shh) pathway - cell viability counter screen (AID 1259366); also: nearly all actives have a fitted effect of over 50% in size
Outline: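 Stable Gli1-Luc NIH/3T3 clone, 2,000 cells/well. Compound exposure 24hr at 37C. Read-out: CellTiter-Fluor fluorescence.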

[18] = qHTS assay to identify small molecule antagonists of the sonic hedgehog signaling (Shh) pathway - cell viability counter screen (AID 1259367); also: nearly all actives have a fitted effect of over 55% in size
Outline: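 NIH/3T3-derived Gli1-Luc reporter cells, 2,000/well, plated 4 hr before compound addition, then stimulated with conditioned medium for 24 hr at 37C. Viability measured in the same wells by CellTiter-Fluor fluorescence, reagent added at 23 hr for 1 hr.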

[19] = qHTS assay to identify small molecule phospholipidosis (PLD) inducers (AID 1259344; active = well fitted curve in the direction sought with a large enough effect; an effect the other way counts as inactive or inconclusive; also: potency is read from the fitted curve at half-maximal effect)
Outline: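 HepG2 cells, 900/well, treated with compound plus LipidTOX Red for 24 h at 37 C; amiodarone positive and DMSO negative controls. Fixed with paraformaldehyde/Hoechst, then high-content imaging scored LipidTOX pit count and integrated intensity per well and per cell.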

[20] = target: Androgen receptor (Homo sapiens) (UniProt P10275); assay: qHTS assay to identify small molecule antagonists of the androgen receptor (AR) signaling pathway using the MDA cell line in the presence of 0.5 nM R1881 (AID 1259243); also: nearly all actives have a fitted effect of over 50% in size
Outline: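 Steps: seed MDA-kb2 cells, incubate 5 hr at 37C; pin-transfer compounds in DMSO; add R1881 to 0.5 nM final; incubate 16 hr; add ONE-Glo, wait 30 min at room temperature; read luminescence.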

Measured: Potency

Estrogen receptor (Homo sapiens), sequence (P03372 whole entry, looked up): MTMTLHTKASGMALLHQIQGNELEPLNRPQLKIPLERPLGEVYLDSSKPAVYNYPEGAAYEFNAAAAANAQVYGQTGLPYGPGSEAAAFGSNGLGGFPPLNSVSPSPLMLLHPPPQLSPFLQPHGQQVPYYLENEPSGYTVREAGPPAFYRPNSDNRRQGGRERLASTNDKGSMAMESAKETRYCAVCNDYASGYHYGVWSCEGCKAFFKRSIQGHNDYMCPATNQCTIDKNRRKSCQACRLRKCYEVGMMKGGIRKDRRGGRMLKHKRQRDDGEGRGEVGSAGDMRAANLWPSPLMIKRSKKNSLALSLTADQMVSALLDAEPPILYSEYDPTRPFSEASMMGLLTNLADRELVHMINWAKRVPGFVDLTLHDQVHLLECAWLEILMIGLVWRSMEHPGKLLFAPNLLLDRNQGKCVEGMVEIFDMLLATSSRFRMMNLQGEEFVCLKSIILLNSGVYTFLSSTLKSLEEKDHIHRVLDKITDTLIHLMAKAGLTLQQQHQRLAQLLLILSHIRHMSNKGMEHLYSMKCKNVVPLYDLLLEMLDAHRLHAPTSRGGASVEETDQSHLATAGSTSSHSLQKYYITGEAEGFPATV
Androgen receptor (Homo sapiens), sequence (P10275 whole entry, looked up): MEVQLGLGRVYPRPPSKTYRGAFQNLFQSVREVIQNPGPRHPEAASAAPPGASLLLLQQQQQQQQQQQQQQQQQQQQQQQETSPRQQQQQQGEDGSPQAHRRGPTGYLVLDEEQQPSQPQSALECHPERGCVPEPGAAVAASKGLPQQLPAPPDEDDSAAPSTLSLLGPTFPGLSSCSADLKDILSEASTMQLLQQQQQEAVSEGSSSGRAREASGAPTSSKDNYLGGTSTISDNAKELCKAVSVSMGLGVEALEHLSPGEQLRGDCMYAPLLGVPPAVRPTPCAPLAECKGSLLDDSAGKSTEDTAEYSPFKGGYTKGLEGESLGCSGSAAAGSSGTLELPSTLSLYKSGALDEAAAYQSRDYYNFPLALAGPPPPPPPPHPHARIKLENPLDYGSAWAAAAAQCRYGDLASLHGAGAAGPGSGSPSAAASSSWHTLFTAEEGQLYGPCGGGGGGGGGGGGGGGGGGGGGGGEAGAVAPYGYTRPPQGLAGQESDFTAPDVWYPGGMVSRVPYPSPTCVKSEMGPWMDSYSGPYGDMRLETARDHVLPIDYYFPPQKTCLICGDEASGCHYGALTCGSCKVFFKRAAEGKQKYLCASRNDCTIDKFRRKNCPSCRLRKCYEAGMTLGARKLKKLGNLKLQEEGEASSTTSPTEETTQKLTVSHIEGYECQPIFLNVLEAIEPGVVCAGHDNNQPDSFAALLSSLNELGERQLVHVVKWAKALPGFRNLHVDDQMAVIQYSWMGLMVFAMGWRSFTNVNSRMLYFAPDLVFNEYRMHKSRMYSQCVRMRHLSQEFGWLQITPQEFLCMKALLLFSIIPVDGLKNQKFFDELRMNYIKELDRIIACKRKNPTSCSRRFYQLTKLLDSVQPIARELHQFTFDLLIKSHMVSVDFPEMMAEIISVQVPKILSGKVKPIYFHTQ

Nc1ncc([N+](=O)[O-])s1
not listed: [19] | [20]
inactive: all other assays above

C[C@H]1C(=O)O[C@@H]2CCN3CC=C(COC(=O)[C@](C)(O)[C@]1(C)O)[C@H]23
not listed: [20]
inactive: all other assays above

COC(C)(C)CCCC(C)C/C=C/C(C)=C/C(=O)OC(C)C (centres undefined)
not listed: [14]
inactive: all other assays above

O=[N+]([O-])c1cc([As](=O)(O)O)ccc1O
not listed: [20]
inactive: all other assays above

CCOc1ccc(N)cc1
not listed: [19] | [20]
inactive: all other assays above

ClC(Cl)c1ccccc1
not listed: [19] | [20]
inactive: all other assays above

Sc1ccccc1
inactive and 43.6 µM (active): [4]
not listed: [19] | [20]
inactive: all other assays above

Cl/C=C/Cl
not listed: [19] | [20]
inactive: all other assays above

CCSC(=O)N1CCCCCC1
not listed: [19] | [20]
inactive: all other assays above

O=[N+]([O-])c1ccc(Cl)c(Cl)c1
not listed: [19] | [20]
inactive: all other assays above

O=C(O)C1C(C(=O)O)C2(Cl)C(Cl)=C(Cl)C1(Cl)C2(Cl)Cl (centres undefined)
not listed: [19] | [20]
inactive: all other assays above

C=CCN=C=S
not listed: [20]
inactive: all other assays above

Cc1cc(Cl)ccc1OC(C)C(=O)O (centres undefined)
not listed: [19] | [20]
inactive: all other assays above

CN(C)C(=O)Cl
not listed: [19] | [20]
inactive: all other assays above

Cc1cccc(C)c1NC(=O)CN1CCCC1=O
not listed: [20]
inactive: all other assays above

Nc1ccc([As](=O)(O)O)cc1
not listed: [20]
inactive: all other assays above

OCC(O)CCl (centres undefined)
not listed: [19] | [20]
inactive: all other assays above

CC(C)(C)C(=O)CCl
not listed: [19]
inactive: all other assays above

O=C(O)COc1ccccc1
not listed: [20]
inactive: all other assays above

Cc1cc(O)ccc1Cl
not listed: [20]
inactive: all other assays above

C=CC#N
not listed: [19] | [20]
inactive: all other assays above

CNC(=O)O/N=C/C(C)(C)SC
not listed: [19] | [20]
inactive: all other assays above

CCCCC(CC)C(=O)Cl (centres undefined)
not listed: [19] | [20]
inactive: all other assays above

COP(=S)(OC)Oc1ccc(SC)c(C)c1
not listed: [20]
inactive: all other assays above

C[C@]12CC[C@H](O)CC1=CC[C@@H]1[C@@H]2CC[C@]2(C)C(=O)CC[C@@H]12
active: [19] 10 µM
not listed: [20]
inactive: all other assays above

O=C(O)c1cc(Oc2ccc(C(F)(F)F)cc2Cl)ccc1[N+](=O)[O-]
not listed: [14] | [20]
inactive: all other assays above

CNC(=O)O/N=C/C(C)(C)S(C)(=O)=O
not listed: [19]
inactive: all other assays above

COS(=O)(=O)OC
not listed: [19] | [20]
inactive: all other assays above

CN(C)CCC#N
not listed: [19] | [20]
inactive: all other assays above
